Several values for one entry are separate records, joined by “and”; a condition that tells them apart may be missing. Identical values can stand only once. About 1,200 (0.39%) of roughly 310,000 compounds were called active. How the calls were made is not given here. The list is a sample of the results. Potency and affinity values are given separately.
What follows are compounds tested against Large T antigen (Simian virus 40) (UniProt P03070) (assay: SV40 large T antigen inhibitors, biochemical (AID 1903)). Conditions: SV40 large T antigen ATPase/helicase inhibition assay; at 20 µM; hits give high values.
Sequence of Large T antigen (Simian virus 40) (P03070 whole entry, looked up): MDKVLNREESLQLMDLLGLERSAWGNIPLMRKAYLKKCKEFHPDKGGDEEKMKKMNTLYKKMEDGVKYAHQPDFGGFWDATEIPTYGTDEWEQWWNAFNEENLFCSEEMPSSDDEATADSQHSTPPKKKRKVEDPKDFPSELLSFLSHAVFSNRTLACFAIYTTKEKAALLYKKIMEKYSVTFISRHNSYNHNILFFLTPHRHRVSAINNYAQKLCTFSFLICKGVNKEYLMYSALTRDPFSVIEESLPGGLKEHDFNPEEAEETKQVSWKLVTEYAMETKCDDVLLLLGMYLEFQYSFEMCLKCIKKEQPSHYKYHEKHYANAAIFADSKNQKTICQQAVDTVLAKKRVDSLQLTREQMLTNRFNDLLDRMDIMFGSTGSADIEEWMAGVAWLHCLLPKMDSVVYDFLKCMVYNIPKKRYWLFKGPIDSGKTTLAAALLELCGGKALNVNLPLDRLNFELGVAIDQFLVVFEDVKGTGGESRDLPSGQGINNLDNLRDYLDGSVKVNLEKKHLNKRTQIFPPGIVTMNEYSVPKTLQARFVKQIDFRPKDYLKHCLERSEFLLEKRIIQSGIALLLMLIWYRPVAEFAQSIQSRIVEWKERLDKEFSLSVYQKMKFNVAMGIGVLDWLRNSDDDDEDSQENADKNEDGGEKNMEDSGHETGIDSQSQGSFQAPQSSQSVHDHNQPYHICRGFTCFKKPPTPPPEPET

inhibition, inactive:
CCCCNC(=O)C1CCCN1C(=O)Nc1ccccc1 (stereo not given) 4.68%
C=CCOCCN1C(=O)C2C3C=CC(C2C1=O)C1C2C(=O)N(CCOCC=C)C(=O)C2C31 (stereo not given) 7.04%
O=C(CSc1ccc(F)cc1)NNC(=O)c1ccccc1Br 7.8%
COc1ccc(CCN=C(N)NS(=O)(=O)c2ccc(C)c(C)c2)cc1 23.6%
CCOc1cc(C(=O)N2CCC3(CC2)NCCc2[nH]cnc23)cc(OCC)c1OCC 8.46%
O=C(OCc1ccc(Br)cc1)c1cnc(Cl)c(Cl)c1 6.01%
COCCNC(=O)c1ccc(C2SCC(=O)N2CCc2ccccc2)cc1 (stereo not given) 2.84%
COc1cccc(NC(=O)C2Cc3ccccc3CN2C(=O)c2ccco2)c1 (stereo not given) 10.4%
CCOc1ccc(N(CC(=O)NCc2ccccc2)C(=O)Cn2nnc(-c3ccc(C)o3)n2)cc1 3.98%
COc1ccc2cc3[n+](cc2c1OC)CCc1cc2c(cc1-3)OCO2 13.6% and 21.3%
COc1cc2c(cc1OC)-c1cc3ccc(OC)c(OC)c3c[n+]1CC2 10.3%
CCC1(CC)Cc2ccccc2C2=C(C(=O)N3CCCCC3)C(=O)C(=O)N21 3.53%
CSc1ccc(-c2nc(CSCC(=O)NCCCN3CCCC3=O)c(C)o2)cc1 8.19%
FC(F)(F)c1ccccc1Nc1nccs1 3.87%
Cc1nsc(Nc2ccccc2)c1C#N 11.3%
CCOC(=O)CC(NC(=O)CCc1c(C)nc2nc(C)nn2c1C)c1ccc(C)cc1 (stereo not given) 1.45%
CC(Oc1ccc2c(c1)oc(=O)c1ccccc12)C(=O)NCCN1CCOCC1 (stereo not given) 4.69%
O=C(CSc1ccc(Cl)cc1)NNC(=O)c1cccnc1 28.6%
O=c1nccc(N/N=C/c2ccccc2)[nH]1 2.59%
C#CCOCCOCCOCCNc1nc(N2CCN(C(=O)CCCCCCCCCCNC(=O)[C@H](CCCCN)n3cc(CCO)nn3)CC2)nc(N2CCN(C(=O)CCCCCCCCCCNC(=O)[C@H](CCCCN)n3cc(C[C@@H](C)CC)nn3)CC2)n1 22.1%
C#CCOCCOCCOCCNc1nc(N2CCN(C(=O)CCCCCCCCCCNC(=O)[C@@H](CCSC)n3cc(CCO)nn3)CC2)nc(N2CCN(C(=O)CCCCCCCCCCNC(=O)[C@H]([C@@H](C)CC)n3cc(CCCCN=C(N)N)nn3)CC2)n1 5%
C#CCOCCOCCOCCNc1nc(N2CCN(C(=O)CCCCCCCCCCNC(=O)[C@H](CCCCN)n3cc(C[C@@H](C)CC)nn3)CC2)nc(N2CCN(C(=O)CCCCCCCCCCNC(=O)[C@H](CCCN=C(N)N)n3cc(C[C@@H](C)CC)nn3)CC2)n1 35.8%
C#CCOCCOCCOCCNc1nc(N2CCN(C(=O)CCCCCCCCCCNC(=O)[C@H](CO)n3cc(CCCSC)nn3)CC2)nc(N2CCN(C(=O)CCCCCCCCCCNC(=O)[C@H](CCCN=C(N)N)n3cc(C[C@@H](C)CC)nn3)CC2)n1 20.2%
C#CCOCCOCCOCCNc1nc(N2CCN(C(=O)CCCCCCCCCCNC(=O)[C@H]([C@@H](C)CC)n3cc(CCCCN=C(N)N)nn3)CC2)nc(N2CCN(C(=O)CCCCCCCCCCNC(=O)[C@H](CO)n3cc(CCCCCN)nn3)CC2)n1 28.3%
C#CCOCCOCCOCCNc1nc(N2CCN(C(=O)CCCCCCCCCCNC(=O)[C@H](CCCCN)n3cc(CCO)nn3)CC2)nc(N2CCN(C(=O)CCCCCCCCCCNC(=O)[C@H](CCCN=C(N)N)n3cc(C[C@@H](C)CC)nn3)CC2)n1 30.2%
C#CCOCCOCCOCCNc1nc(N2CCN(C(=O)CCCCCCCCCCNC(=O)[C@H](CCCCN)n3cc(CCCC(=O)O)nn3)CC2)nc(N2CCN(C(=O)CCCCCCCCCCNC(=O)[C@H](CCCN=C(N)N)n3cc(C[C@@H](C)CC)nn3)CC2)n1 15.3%
C#CCOCCOCCOCCNc1nc(N2CCN(C(=O)CCCCCCCCCCNC(=O)[C@H](CO)n3cc(CCCCCN)nn3)CC2)nc(N2CCN(C(=O)CCCCCCCCCCNC(=O)[C@H](CCCN=C(N)N)n3cc(C[C@@H](C)CC)nn3)CC2)n1 36.3%
NS(=O)(=O)c1ccc(CCNC(=O)C(=O)Nc2cc3c4c(c2)CC(=O)N4CCC3)cc1 10.2%
CCN(C(=O)COC(=O)c1cncc(Br)c1)C1CCS(=O)(=O)C1 (stereo not given) 2.6%
CN(C)S(=O)(=O)c1cccc(COC(=O)c2ccc(Cl)cc2O)c1 4.75%
CCn1ccnc1CNC(=O)CC1C(=O)NCCN1Cc1ccc(OC)cc1OC (stereo not given) 8.33%
CC(OC(=O)c1ccc(NS(=O)(=O)c2cccs2)cc1)C(=O)N(C)C1CCCCC1 (stereo not given) 12.6%
O=C(NCCCO)c1ccc2[nH]c3c(c2c1)CCCC3 2.41%
COc1ccccc1OC(C)C(=O)Nc1nc(-c2ccc(S(=O)(=O)N3CCOCC3)cc2)cs1 (stereo not given) -2.76%
O=C(O)CCC(=O)NNC(=O)c1ccc([N+](=O)[O-])cc1 24.3%
CN1CCN(c2ccccc2NC(=O)c2ccc(N3CCCCC3)c([N+](=O)[O-])c2)CC1 1.97%
COc1cc(C(=O)NCc2nnc(SCC(=O)NC3CCCCC3)o2)cc(OC)c1OC 9.82%
CNC(=S)N(CCCO)Cc1cc2cc3c(cc2[nH]c1=O)OCO3 4.07%
N#Cc1cc2c(nc1SCC(=O)Nc1sc3c(c1C#N)CCC3)CCCCCC2 -1.85%
Cc1nc(NC(=O)CCl)sc1C(=O)N(C)C 22.7%
C#CCOCCOCCOCCNc1nc(N2CCOCC2)nc(N2CCN(C(=O)CCCCCCCCCCNC(=O)[C@H]([C@@H](C)CC)n3cc(CCCCN=C(N)N)nn3)CC2)n1 5.58%
C#CCOCCOCCOCCNc1nc(N2CCN(C(=O)CCCCCCCCCCNC(=O)[C@H]([C@@H](C)CC)n3cc(CCCCN=C(N)N)nn3)CC2)nc(N2CCN(C(=O)CCCCCCCCCCNC(=O)[C@@H]([C@H](C)O)n3cc(C)nn3)CC2)n1 7.94%
CCOC(=O)c1cc(-c2ccc(OC)cc2)n(CCC(=O)NCCN2CCC(C)CC2)c1C 5.63%
CCN(CC)C(=O)Cn1cnc2ccccc2c1=O 5.63%
CCOc1ccc(N2C(=O)/C(=C/c3ccc(C)o3)N(C)C2=S)cc1 15.8%
Cc1ccc(/C=C2/C(=O)N(c3ccccc3)C(=S)N2C)o1 6.66%
COc1ccc(N2C(=O)/C(=C/c3cccs3)NC2=S)cc1 14.1%
Cc1ccc(/C=C2/NC(=O)N(c3ccccc3)C2=O)o1 22.8%
O=C1/C(=C\c2ccco2)NC(=S)N1c1ccccc1 35.2%
CCCN1C(=O)/C(=C/c2ccc(C)o2)NC1=S 33.1%
COc1ccc(N2C(=O)C3CC(C)=C(C)CC3C2=O)c(OC)c1 (stereo not given) 11.1%
Cc1ccc(/C=C2\C(=O)Nc3ccccc32)o1 11.2%
COc1cc(O)c(C(CC(=O)N2CCCC(C)C2)c2ccc3c(c2)OCO3)c(OC)c1 (stereo not given) 6.43%
Cn1cccc1C(=O)NNC(=O)c1ccccc1Br 8.13%
CC1(C)CC(=O)/C(=C(\O)Cc2ccccc2)C(=NCCCCCC(=O)O)C1 4.38%
CCCCNCc1cccn1-c1ccccc1 24.7%
COc1c(C)cccc1C(=O)Nc1ccc(OCC(=O)N2CCOCC2)cc1C 14.7%
COCC(=O)N/N=C\c1ccccc1OC/C=C/c1ccccc1 4.69%
COc1ccc(N=Cc2[nH]c3ccccc3c2O)cc1 13.7%
C=CCOc1ccc(C=Nc2ccc(OC)cc2)c(O)c1 28.3%
Cc1csc(NC(=O)CSc2nnc(-c3ccccc3)o2)n1 -6.99%
O=C(N/N=C/c1ccc(O)cc1)c1cc(-c2ccccc2)nc2ccccc12 14.6%
Cc1cc(SCC(=O)N/N=C/c2ccc(C(=O)O)cc2)nc2ccccc12 6.65%
COc1cc(/C=N/NC(=O)CSc2nc3ccccc3n2C)cc(OC)c1OC -1.56%
COc1cc(/C=N/NC(=O)c2cc(-c3ccccc3)nc3ccccc23)ccc1O 25.1%
CCn1c(SCC(=O)N/N=C/c2cc(OC)c(O)c(OC)c2)nc2ccccc21 -7.37%
Cc1cc(SCC(=O)N/N=C/c2ccc(O)cc2O)nc2ccccc12 7.95%
Cn1c(SCC(=O)N/N=C/c2ccncc2)nc2ccccc21 2.44%
CCn1c(SCC(=O)N/N=C/c2ccc(OC)c(OC)c2)nc2ccccc21 6.02%
C#CCOCCOCCOCCNc1nc(N2CCN(C(=O)CCCCCCCCCCNC(=O)[C@@H](CCC(=O)O)n3cc(CCCCCN)nn3)CC2)nc(N2CCN(C(=O)CCCCCCCCCCNC(=O)[C@H](CO)n3cc(CCCCCN)nn3)CC2)n1 31.5%
CCOC(=O)C1=C(C)N(C)C(=S)N(C)C1c1ccc(OC)cc1 (stereo not given) -2.82%
CCOc1cc2sc(N3CCC(C(=O)NCCCN4CCCC4=O)CC3)nc2cc1Br 12.1%
Cc1ccc(C(=O)NCCc2n[nH]c(=S)n2C)cc1 10.6%
CCC(=O)N1c2ccccc2[C@@H](N(C(C)=O)c2ccccc2)C[C@H]1C 4.31%
O=C(c1ccccc1)N1CCN(C2CC3CCC2C3)CC1 (stereo not given) 6.45%
